Measured values reported in PubChem BioAssay.
Active and inactive are the calls of the source.

What was measured:
[1] = small molecules captured by biotinylated probe aFSTL3 – biochemical, small-molecule microarray, fluorescence 635/667, stem cell growth factor project, primary screen (AID 1064); conditions: higher = more signal;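 further: measures binding of the biotinylated anti-FSTL3 antibody to printed compounds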
[2] = binders from COS7 lysate, DM2A8 probe, primary screen, torsin A project, cell lysate, small-molecule microarray, fluorescence 635/667 (AID 1065); conditions: higher = more signal, COS7 lysate expressing mutant human TOR1A
[3] = small molecules captured by biotinylated probe aFGF2 – biochemical, small-molecule microarray, fluorescence 635/667, stem cell growth factor project, primary screen (AID 1067); conditions: higher = more signal;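 further: measures binding of biotinylated aFGF2 protein to printed compounds on slides; z-score merges feature fluorescence and signal-to-noise across triplicate slides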
[4] = small molecules captured by biotinylated probe aFGF10 – biochemical, small-molecule microarray, fluorescence 635/667, stem cell growth factor project, primary screen (AID 1071); conditions: higher = more signal;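 further: score merges 667 nm spot intensity and signal to noise from triplicate slides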
[5] = biological target: Neurogenic locus notch homolog protein 2 (Homo sapiens) (UniProt Q04721); test: small molecules binding Notch2 protein – biochemical, small-molecule microarray, 635 nm fluorescence, stem cell growth factors, primary screen (AID 1073); conditions: higher = more signal
[6] = biological target: Pro-neuregulin-1, membrane-bound isoform (Homo sapiens) (UniProt Q02297); test: small molecules binding neuregulin-1 protein – biochemical, small-molecule microarray, fluorescence 635/667, psychiatric disease protein project, primary screen (AID 1075); conditions: NRG1 binding, 635 nm fluorescence, higher = more signal;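 further: score combines 667 nm spot fluorescence with signal to noise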
[7] = test system: Neuregulin-1 EGF-like domain; test: small molecules binding NRG1 EGF domain – biochemical, small-molecule microarray, 635 nm fluorescence, primary screen (AID 1081); conditions: higher = more signal;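 further: binding of the protein to compounds printed on small-molecule microarray slides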
[8] = FRG1 expression reporter modulators in myotubes – cell-based, C2C12 myotubes, firefly/Renilla luciferase, luminescence, FRG1 inhibition for FSHD, primary screen (AID 1084); conditions: FRG1 promoter luciferase, higher = more signal, called active from +8 up or from −8 down
[9] = small molecules captured by biotinylated probe aFST – biochemical, small-molecule microarray, fluorescence 635/667, stem cell growth factor project, primary screen (AID 1086); conditions: higher = more signal;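 further: score merges 667 nm fluorescence with signal-to-noise of each printed compound spot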
[10] = binders of probe aHhip on microarray, primary screen, stem cell growth factor project, biochemical, small-molecule microarray, fluorescence 635/667 (AID 1087); conditions: higher = more signal;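 further: score merges spot fluorescence at 667nm with spot signal to noise ratio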
[11] = test system: PRMT1 (protein arginine N-methyltransferase 1); test: small molecules binding arginine methyltransferase PRMT1 – biochemical, small-molecule microarray, 635 nm fluorescence, primary screen (AID 1088); conditions: higher = more signal;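 further: binding of Prmt1 protein to compounds spotted on small-molecule microarray slides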
[12] = growth effects on S. cerevisiae YJM789 – YJM789 clinical isolate, OD600, 24 h, basal, primary screen (AID 1089); conditions: higher = more signal, called active from +8 up or from −8 down;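 further: growth of clinical yeast isolate S. cerevisiae YJM 789 seeded 1000 cells per well; test concentration not given here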
[13] = S. pombe growth modifiers, basal conditions – strain 972, OD600, 24 h, no modulator, primary screen (AID 1090);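 further: basal condition with compound alone and no growth modifier present; test concentration not given here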; conditions: S. pombe 972 growth, higher = more signal, called active from +8 up or from −8 down
[14] = budding yeast growth modifiers under rapamycin – strain BY4716, OD600, 96 h, primary screen (AID 1091); further: test concentration not given here; conditions: S. cerevisiae BY4716 + rapamycin, higher = more signal, called active from +8 up or from −8 down
[15] = biological target: Torsin-1A-interacting protein 2 (Homo sapiens) (UniProt Q8NFQ8); test: small molecules binding lysate-expressed LULL1 – cell lysate, human LULL1 lysate, 635/667 nm fluorescence, primary screen (AID 1092); conditions: small-molecule microarray, hLULL1 lysate binding, 635 nm fluorescence; higher = more signal;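 further: probe is lysate of COS7 cells overexpressing human LULL1; score merges per-feature 667 nm fluorescence with signal-to-noise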
[16] = optical density change of DRC41 E. coli – strain DRC41, OD650, 24 h, E. coli filamentation project, primary screen (AID 1093);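 further: MC1000 strain lacking acrAB efflux and sulA so SOS filamentation is blocked; test concentration not given here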; conditions: E. coli DRC41 growth, higher = more signal, called active from +8 up or from −8 down
[17] = probe aLefty2 binding to arrayed compounds – biochemical, biotinylated probe, 635/667 nm fluorescence, primary screen (AID 1094); conditions: small-molecule microarray, higher = more signal;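 further: score merges spot fluorescence near 667 nm with spot signal-to-noise ratio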
[18] = test system: Noggin (protein binding on small-molecule microarray); test: small molecules binding Noggin protein – biochemical, 635/667 nm fluorescence, primary screen (AID 1095); conditions: 635 nm fluorescence, higher = more signal;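 further: score merges 667 nm feature fluorescence with signal to noise over triplicate slides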
[19] = biological target: Neurogenic locus notch homolog protein 3 (Homo sapiens) (UniProt Q9UM47); test: small molecules binding NOTCH3 protein – biochemical, 635/667 nm fluorescence, primary screen (AID 1096); conditions: small-molecule microarray, 635 nm fluorescence, higher = more signal
[20] = probe aEGFR binding to arrayed compounds – biochemical, biotinylated probe, 635/667 nm fluorescence, primary screen (AID 1097); conditions: small-molecule microarray, higher = more signal;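 further: probe is a biotinylated anti-EGFR antibody binding compounds printed on slides; score combines fluorescence near 667 nm and signal to noise of each spot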

Sequence of Neurogenic locus notch homolog protein 3 (Homo sapiens) (Q9UM47 whole entry, looked up): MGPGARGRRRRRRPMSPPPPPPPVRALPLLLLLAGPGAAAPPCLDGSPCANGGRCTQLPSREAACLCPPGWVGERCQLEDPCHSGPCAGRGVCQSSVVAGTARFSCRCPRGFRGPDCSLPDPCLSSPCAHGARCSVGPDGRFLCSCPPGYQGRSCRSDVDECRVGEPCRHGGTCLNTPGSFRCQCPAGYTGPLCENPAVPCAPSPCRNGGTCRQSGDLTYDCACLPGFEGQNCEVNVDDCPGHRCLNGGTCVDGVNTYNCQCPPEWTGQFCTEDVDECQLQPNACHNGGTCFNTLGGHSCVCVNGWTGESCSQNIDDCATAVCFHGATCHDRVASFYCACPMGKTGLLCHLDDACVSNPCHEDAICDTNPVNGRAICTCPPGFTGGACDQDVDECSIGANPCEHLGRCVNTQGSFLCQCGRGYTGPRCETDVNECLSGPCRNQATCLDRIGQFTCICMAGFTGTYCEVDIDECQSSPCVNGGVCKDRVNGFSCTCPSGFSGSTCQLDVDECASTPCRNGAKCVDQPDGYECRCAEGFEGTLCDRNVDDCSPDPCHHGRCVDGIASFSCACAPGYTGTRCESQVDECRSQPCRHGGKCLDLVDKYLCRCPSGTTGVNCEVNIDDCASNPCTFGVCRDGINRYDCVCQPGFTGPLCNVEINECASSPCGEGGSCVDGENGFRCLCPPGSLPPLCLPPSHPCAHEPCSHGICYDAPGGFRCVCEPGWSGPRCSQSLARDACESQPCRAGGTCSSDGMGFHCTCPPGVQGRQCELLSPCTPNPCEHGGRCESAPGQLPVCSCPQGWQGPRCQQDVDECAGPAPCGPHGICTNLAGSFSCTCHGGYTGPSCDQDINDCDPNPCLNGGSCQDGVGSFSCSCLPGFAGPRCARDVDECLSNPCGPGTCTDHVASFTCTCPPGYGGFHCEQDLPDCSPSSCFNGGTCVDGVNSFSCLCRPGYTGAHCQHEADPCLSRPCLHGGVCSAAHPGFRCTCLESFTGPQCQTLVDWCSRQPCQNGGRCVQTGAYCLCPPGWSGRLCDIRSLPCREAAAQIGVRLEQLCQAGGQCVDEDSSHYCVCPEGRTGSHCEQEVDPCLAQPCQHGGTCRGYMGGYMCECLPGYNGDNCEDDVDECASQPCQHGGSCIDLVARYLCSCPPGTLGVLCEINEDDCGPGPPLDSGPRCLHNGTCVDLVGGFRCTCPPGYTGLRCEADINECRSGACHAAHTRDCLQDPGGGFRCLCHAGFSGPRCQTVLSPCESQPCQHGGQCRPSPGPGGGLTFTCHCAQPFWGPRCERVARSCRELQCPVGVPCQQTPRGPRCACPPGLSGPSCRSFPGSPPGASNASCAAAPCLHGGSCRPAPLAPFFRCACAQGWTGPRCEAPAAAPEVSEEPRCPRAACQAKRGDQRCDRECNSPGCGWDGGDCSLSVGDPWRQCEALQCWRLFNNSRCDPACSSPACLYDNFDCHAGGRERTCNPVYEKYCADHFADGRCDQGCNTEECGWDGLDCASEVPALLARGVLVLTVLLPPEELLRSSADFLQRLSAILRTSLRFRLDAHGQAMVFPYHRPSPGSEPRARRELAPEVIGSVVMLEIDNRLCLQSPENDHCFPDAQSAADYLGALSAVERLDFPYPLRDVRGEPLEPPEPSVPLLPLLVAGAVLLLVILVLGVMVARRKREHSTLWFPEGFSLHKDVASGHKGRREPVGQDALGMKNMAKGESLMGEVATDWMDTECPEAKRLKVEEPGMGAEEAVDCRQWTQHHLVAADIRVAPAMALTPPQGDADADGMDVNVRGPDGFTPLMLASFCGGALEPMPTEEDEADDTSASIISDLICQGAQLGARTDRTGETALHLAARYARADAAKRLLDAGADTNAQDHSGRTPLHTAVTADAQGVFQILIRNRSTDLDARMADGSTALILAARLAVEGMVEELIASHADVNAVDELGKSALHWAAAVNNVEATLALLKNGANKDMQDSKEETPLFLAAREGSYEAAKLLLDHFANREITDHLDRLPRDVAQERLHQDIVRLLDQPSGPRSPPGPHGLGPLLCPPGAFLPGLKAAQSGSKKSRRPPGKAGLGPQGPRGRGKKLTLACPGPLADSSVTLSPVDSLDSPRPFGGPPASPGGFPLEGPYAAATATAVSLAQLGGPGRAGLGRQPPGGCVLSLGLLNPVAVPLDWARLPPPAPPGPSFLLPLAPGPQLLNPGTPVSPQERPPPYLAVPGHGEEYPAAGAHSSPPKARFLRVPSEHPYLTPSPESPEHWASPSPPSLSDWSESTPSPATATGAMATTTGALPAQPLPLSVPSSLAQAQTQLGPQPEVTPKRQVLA
Sequence of Pro-neuregulin-1, membrane-bound isoform (Homo sapiens) (Q02297 whole entry, looked up, the tested form may be a part, canonical isoform): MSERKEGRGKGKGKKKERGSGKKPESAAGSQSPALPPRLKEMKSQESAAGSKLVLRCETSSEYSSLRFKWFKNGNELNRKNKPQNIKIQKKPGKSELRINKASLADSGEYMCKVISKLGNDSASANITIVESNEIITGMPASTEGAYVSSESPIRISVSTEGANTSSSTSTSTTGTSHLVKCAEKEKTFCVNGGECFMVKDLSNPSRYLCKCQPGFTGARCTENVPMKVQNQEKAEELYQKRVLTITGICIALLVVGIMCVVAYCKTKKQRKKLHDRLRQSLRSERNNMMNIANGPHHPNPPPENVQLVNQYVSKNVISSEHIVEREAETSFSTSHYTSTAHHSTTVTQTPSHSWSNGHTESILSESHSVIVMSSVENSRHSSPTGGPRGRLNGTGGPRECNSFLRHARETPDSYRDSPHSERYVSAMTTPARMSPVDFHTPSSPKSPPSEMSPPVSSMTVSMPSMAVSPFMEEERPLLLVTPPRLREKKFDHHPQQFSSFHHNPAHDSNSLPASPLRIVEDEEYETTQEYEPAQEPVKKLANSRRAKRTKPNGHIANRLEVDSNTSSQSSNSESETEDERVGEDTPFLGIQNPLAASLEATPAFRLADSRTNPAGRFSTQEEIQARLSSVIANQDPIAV
Sequence of Torsin-1A-interacting protein 2 (Homo sapiens) (Q8NFQ8 whole entry, looked up): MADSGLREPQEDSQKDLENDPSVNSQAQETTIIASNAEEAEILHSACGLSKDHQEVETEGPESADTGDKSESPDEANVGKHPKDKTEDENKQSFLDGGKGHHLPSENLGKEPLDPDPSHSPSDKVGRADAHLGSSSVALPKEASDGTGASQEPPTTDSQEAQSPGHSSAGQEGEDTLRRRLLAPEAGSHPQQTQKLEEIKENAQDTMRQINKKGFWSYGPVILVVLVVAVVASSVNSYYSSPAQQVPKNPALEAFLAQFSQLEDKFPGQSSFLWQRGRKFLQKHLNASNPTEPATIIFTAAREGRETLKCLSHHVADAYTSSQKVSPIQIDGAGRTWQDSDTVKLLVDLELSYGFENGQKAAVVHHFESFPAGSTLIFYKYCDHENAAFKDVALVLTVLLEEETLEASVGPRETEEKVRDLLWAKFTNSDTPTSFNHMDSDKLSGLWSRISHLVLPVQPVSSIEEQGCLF

## COC(=O)[C@]1(CCC(=O)OC(C)(C)C)N=C(c2ccc(OCCCO)cc2)O[C@@H]1c1ccccc1N=[N+]=[N-]
[1]
  composite z-score: 0.375
[2]
  composite z-score: -0.135
[3]
  composite z-score: -0.132
[4]
  composite z-score: 0.171
[5]
  composite z-score: 0.552
[6]
  composite z-score: 0.623
[7]
  composite z-score: 0.908
[8]
  z-score: 2.96 (inactive)
[9]
  composite z-score: 0.219
[10]
  composite z-score: -0.484
[11]
  composite z-score: 1.42
[12]
  z-score: 1.15 (inactive)
[13]
  z-score: -0.491 (inactive)
[14]
  z-score: 33.8 (active)
[15]
  composite z-score: 2.08
[16]
  z-score: 0.217 (inactive)
[17]
  composite z-score: 0.0664
[18]
  composite z-score: 0.677
[19]
  composite z-score: 0.361
[20]
  composite z-score: -0.127

## O=C1C2C=CC(C(O)c3ccc([N+](=O)[O-])cc3)N(Nc3ccccc3F)C2C(=O)N1c1ccccc1 (stereo not given)
[1]
  composite z-score: 0.484
[2]
  composite z-score: 0.173
[3]
  composite z-score: -0.0172
[4]
  composite z-score: 0.438
[5]
  composite z-score: 1.12
[6]
  composite z-score: 1.6
[7]
  composite z-score: 1.29
[8]
  z-score: -0.101 (inactive)
[9]
  composite z-score: 0.883
[10]
  composite z-score: -0.163
[11]
  composite z-score: 0.67
[12]
  z-score: 0.213 (inactive)
[13]
  z-score: 0.619 (inactive)
[14]
  z-score: 1.05 (inactive)
[15]
  composite z-score: 1.87
[16]
  z-score: -0.774 (inactive)
[17]
  composite z-score: 0.296
[18]
  composite z-score: -0.316
[19]
  composite z-score: 0.98
[20]
  composite z-score: -0.0278

## CC[C@@H]1C=C(C(=O)O)[C@H](c2ccc(OC)cc2)N1S(=O)(=O)c1ccc(C)cc1
[1]
  composite z-score: 0.0675
[2]
  composite z-score: -0.194
[3]
  composite z-score: -0.128
[4]
  composite z-score: -0.0542
[5]
  composite z-score: 0.0174
[6]
  composite z-score: 0.993
[7]
  composite z-score: 1.28
[8]
  z-score: 0.267 (inactive)
[9]
  composite z-score: 0.233
[10]
  composite z-score: -0.0994
[11]
  composite z-score: -0.222
[12]
  z-score: -0.639 (inactive)
[13]
  z-score: 0.211 (inactive)
[14]
  z-score: -0.113 (inactive)
[15]
  composite z-score: 2.15
[16]
  z-score: -1.04 (inactive)
[17]
  composite z-score: -0.0491
[18]
  composite z-score: -0.199
[19]
  composite z-score: 0.624
[20]
  composite z-score: -0.0828

## NC(=O)N1C(=O)C2C(C1=O)C1C=C(CCCO)C2C(c2ccc(CN3CCCC3)cc2)N1Cc1cc2c(cc1Br)OCO2 (stereo not given)
[1]
  composite z-score: 0.117
[2]
  composite z-score: 0.19
[3]
  composite z-score: -0.0909
[4]
  composite z-score: -0.0906
[5]
  composite z-score: -0.362
[6]
  composite z-score: -0.311
[7]
  composite z-score: 0.626
[8]
  z-score: -0.905 (inactive)
[9]
  composite z-score: -0.369
[10]
  composite z-score: -0.476
[11]
  composite z-score: 0.964
[12]
  z-score: -2.23 (inactive)
[13]
  z-score: -0.251 (inactive)
[14]
  z-score: -0.665 (inactive)
[15]
  composite z-score: 0.835
[16]
  z-score: 0.181 (inactive)
[17]
  composite z-score: -0.128
[18]
  composite z-score: 0.208
[19]
  composite z-score: -0.788
[20]
  composite z-score: -0.211

## CCOC(=O)C[C@H]1[C@H](OC(=O)c2ccccc2-c2ccccc2)[C@@H](NC(=O)c2ccc3ccccc3c2)c2cc(OCCCO)ccc2N1C(=O)Cc1ccc(OC)cc1
[1]
  composite z-score: 0.225
[2]
  composite z-score: 0.0793
[3]
  composite z-score: -0.118
[4]
  composite z-score: 0.162
[5]
  composite z-score: -0.105
[6]
  composite z-score: 0.0671
[7]
  composite z-score: -0.58
[8]
  z-score: 1.11 (inactive)
[9]
  composite z-score: 0.206
[10]
  composite z-score: -0.0645
[11]
  composite z-score: -0.793
[12]
  z-score: -0.97 (inactive)
[13]
  z-score: -0.446 (inactive)
[14]
  z-score: -0.248 (inactive)
[15]
  composite z-score: 0.276
[16]
  z-score: -0.904 (inactive)
[17]
  composite z-score: -0.281
[18]
  composite z-score: -0.206
[19]
  composite z-score: -0.626
[20]
  composite z-score: 0.0004

## COc1ccc(C(O)C2C=CC3C(=O)N(C)C(=O)C3N2N(c2ccccc2)c2ccccc2)cc1 (stereo not given)
[1]
  composite z-score: 0.967
[2]
  composite z-score: 1.17
[3]
  composite z-score: 0.0148
[4]
  composite z-score: 0.209
[5]
  composite z-score: 1.41
[6]
  composite z-score: 0.941
[7]
  composite z-score: 1.22
[8]
  z-score: 0.57 (inactive)
[9]
  composite z-score: 0.982
[10]
  composite z-score: 0.0972
[11]
  composite z-score: 0.923
[12]
  z-score: -0.054 (inactive)
[13]
  z-score: 0.733 (inactive)
[14]
  z-score: 1.08 (inactive)
[15]
  composite z-score: 2.18
[16]
  z-score: -0.994 (inactive)
[17]
  composite z-score: 0.276
[18]
  composite z-score: 0.269
[19]
  composite z-score: 0.791
[20]
  composite z-score: -0.111

## COc1ccc(C(=O)Nc2cccc(CN3C(=O)[C@@]4(O[C@@H](CC(=O)N5CCC[C@H]5CO)[C@H]([Si](C)(C)c5ccc(OC)cc5)[C@H]4C)c4ccccc43)c2)cc1
[1]
  composite z-score: -0.226
[2]
  composite z-score: 0.484
[3]
  composite z-score: -0.0625
[4]
  composite z-score: 0.0314
[5]
  composite z-score: 0.518
[6]
  composite z-score: 1.39
[7]
  composite z-score: 1.13
[8]
  z-score: -3.85 (inactive)
[9]
  composite z-score: -0.0084
[10]
  composite z-score: -0.261
[11]
  composite z-score: 1.55
[12]
  z-score: -0.624 (inactive)
[13]
  z-score: 0.706 (inactive)
[14]
  z-score: -1.2 (inactive)
[15]
  composite z-score: 0.983
[16]
  z-score: -0.126 (inactive)
[17]
  composite z-score: -0.102
[18]
  composite z-score: 0.766
[19]
  composite z-score: 0.957
[20]
  composite z-score: -0.118

## O=C1O[C@@H](c2ccccc2)[C@@H](c2ccccc2)N2[C@@H](c3ccc(OCCO)cc3)[C@]3(C(=O)Nc4ccc(C#CC5(O)CCCCCC5)cc43)[C@@H](C(=O)Nc3nc4ccccc4s3)[C@H]12
[1]
  composite z-score: -0.017
[2]
  composite z-score: 1.17
[3]
  composite z-score: 0.0649
[4]
  composite z-score: 0.517
[5]
  composite z-score: 1.46
[6]
  composite z-score: 1.51
[7]
  composite z-score: 1.24
[8]
  z-score: 2.48 (inactive)
[9]
  composite z-score: 0.397
[10]
  composite z-score: 0.113
[11]
  composite z-score: 1.55
[12]
  z-score: 2.44 (inactive)
[13]
  z-score: 1.19 (inactive)
[14]
  z-score: 2.78 (inactive)
[15]
  composite z-score: 2.96
[16]
  z-score: 0.799 (inactive)
[17]
  composite z-score: 0.0769
[18]
  composite z-score: 1.18
[19]
  composite z-score: 1.07
[20]
  composite z-score: 0.191

## COC(=O)[C@@]1(Cc2ccc(F)cc2)[C@H]2c3cc(C(=O)N4CCCC4)n(Cc4ccccn4)c3C[C@H]2CN1C(=O)c1ccccc1
[1]
  composite z-score: 0.116
[2]
  composite z-score: -0.89
[3]
  composite z-score: 0.272
[4]
  composite z-score: 1.22
[5]
  composite z-score: 1.71
[6]
  composite z-score: 1.29
[7]
  composite z-score: 1.4
[8]
  z-score: 0.755 (inactive)
[9]
  composite z-score: 0.987
[10]
  composite z-score: 0.685
[11]
  composite z-score: 0.159
[12]
  z-score: 0.269 (inactive)
[13]
  z-score: -0.289 (inactive)
[14]
  z-score: 0.856 (inactive)
[15]
  composite z-score: 3.32
[16]
  z-score: -1.76 (inactive)
[17]
  composite z-score: 0.361
[18]
  composite z-score: -0.108
[19]
  composite z-score: 0.841
[20]
  composite z-score: 0.33

## COCCOC(=O)N1C(=O)[C@@]2(c3ccccc31)[C@H](c1ccc(O)cc1)N1[C@H](c3ccccc3)[C@H](c3ccccc3)OC(=O)[C@H]1[C@@H]2C(=O)N1CCCCCCC1
[1]
  composite z-score: 3.84
[2]
  composite z-score: 1.88
[3]
  composite z-score: 0.949
[4]
  composite z-score: 0.802
[5]
  composite z-score: 1.07
[6]
  composite z-score: 2.5
[7]
  composite z-score: 1.29
[8]
  z-score: -3.25 (inactive)
[9]
  composite z-score: 3.5
[10]
  composite z-score: 3.27
[11]
  composite z-score: 1.55
[12]
  z-score: -0.322 (inactive)
[13]
  z-score: 0.621 (inactive)
[14]
  z-score: 0.929 (inactive)
[15]
  composite z-score: 3.9
[16]
  z-score: 0.178 (inactive)
[17]
  composite z-score: 1.76
[18]
  composite z-score: 1.98
[19]
  composite z-score: 1.02
[20]
  composite z-score: 1.26
